# The supplement of paper PMC12350171
# Structures can show the parent of a compound that is named as a salt. A number with no mark means an inactive call.
# Legend:
# Settings in all cases: 20 µM
# [1] = system: Salmonella enterica typhimurium; assay: growth AUC normalised to DMSO control (fraction of control); higher = less growth inhibition, active = hit call of the paper
# In short: (§1)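 Three biological replicates were carried out, with OD578 read hourly for 24 h. Before inoculation at a starting OD578 of 0.01, pathogens were passaged anaerobically twice; plates were pre-reduced mGAM containing 20 μM compound and 1% DMSO, sealed with breathable membranes, and the Haemophilus parainfluenzae medium carried added hemin and NAD. Area under each growth curve was calculated by the trapezoidal rule up to the exponential-to-stationary transition and normalised to DMSO controls on the same plate.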
# Shigella flexneri = assay: as above
# In short: as §1
# Vibrio cholerae = assay: as above
# In short: as §1
# [2] = system: Yersinia pseudotuberculosis; assay: as above
# In short: as §1
# P. vulgatus RND KO = assay: growth AUC normalised to DMSO control (median) (fraction of control); higher = less growth inhibition, active = hit call of the paper
# In short: (§2)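 Area under the growth curve, calculated by the trapezoidal rule up to entry into stationary phase, was normalised to vehicle wells on the same plate. Strains had been passaged twice overnight without oxygen and then grown in mGAM in 96-well plates from OD578 0.01, each with an approved-drug library compound at 20 μM in 1% DMSO. OD578 was read hourly over 24 h in an anaerobic incubator, and the median of three biological replicates is given.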
# P. vulgatus WT = assay: as above
# In short: as §2
# [3] = system: S. enterica typhimurium WT; assay: as above
# In short: as §2
# [4] = system: S. enterica typhimurium tolC KO; assay: as above
# In short: as §2
# 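For growth AUC normalised to DMSO control (median) in this document: active when median AUC fell below 0.1.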
Compound,growth AUC normalised to DMSO control [1],growth AUC normalised to DMSO control (Shigella flexneri),growth AUC normalised to DMSO control (Vibrio cholerae),growth AUC normalised to DMSO control [2],growth AUC normalised to DMSO control (P. vulgatus RND KO),growth AUC normalised to DMSO control (P. vulgatus WT),growth AUC normalised to DMSO control [3],growth AUC normalised to DMSO control [4]
CO[C@@]1(NC(=O)C(C(=O)O)c2ccc(O)cc2)C(=O)N2C(C(=O)O)=C(CSc3nnnn3C)CO[C@@H]21 (some centres not stated) [Moxalactam disodium salt],0.00566 (active),0.0488 (active),0.639 (active),0.149 (active),0.0332 (active),0.0488 (active),,
NC(=O)NC1NC(=O)NC1=O (configuration not stated) [Allantoin],1,0.996,1.05,0.989,0.999,1.01,0.994,0.998
COC(=O)C1=C(C)NC(C)=C(C(=O)OCC(C)C)C1c1ccccc1[N+](=O)[O-] (configuration not stated) [Nisoldipine],1.01,1,1.01,0.991,0.945,0.981,1.01,0.95
OCCN(CCO)c1nc(N2CCCCC2)c2nc(N(CCO)CCO)nc(N3CCCCC3)c2n1 [Dipyridamole],1.01,1.01,1.01,1,1,0.997,1.02,0.956
CCCCN(CCCC)CCCOC(=O)c1ccc(N)cc1 [Butacaine],0.988,1.01,0.981,1,1.05,1.04,1.01,1
N[C@@H](Cc1cc(I)c(Oc2ccc(O)c(I)c2)c(I)c1)C(=O)O [Liothyronine],0.985,0.951,0.981,0.976,0.987,0.984,1.01,1
CC(=O)Nc1nnc(S(N)(=O)=O)s1 [Acetazolamide],0.969,0.962,1.03,0.984,0.995,0.974,0.994,0.998
CC(C)(C)NC(=O)[C@@H]1C[C@@H]2CCCC[C@@H]2CN1C[C@@H](O)[C@H](Cc1ccccc1)NC(=O)[C@H](CC(N)=O)NC(=O)c1ccc2ccccc2n1 [Saquinavir mesylate],1.01,1.02,1.04,1.03,0.859,0.89,1.02,1
Nc1ccn([C@@H]2O[C@H](CO)[C@@H](O)C2(F)F)c(=O)n1 [Gemcitabine],1.01,1.04,1.01,1.03,1.01,1.02,0.983,
NS(=O)(=O)c1cc(Cl)c(Cl)c(S(N)(=O)=O)c1 [Dichlorphenamide],1.01,1.06,1.07,1.02,1.05,1.04,0.995,1.01
O=C1Nc2ccc(Cl)cc2[C@@](C#CC2CC2)(C(F)(F)F)O1 [Efavirenz],0.997,1.01,0.999,0.999,0.715,0.752,1,0.261
CC(=O)OCC(=O)[C@@]1(O)CC[C@H]2[C@@H]3CCC4=CC(=O)CC[C@]4(C)[C@H]3[C@@H](O)C[C@@]21C [Cortisol acetate],1.03,0.997,1,1,1,1.03,1.01,1
CN(C)CCCN1c2ccccc2CCc2ccccc21 [Imipramine hydrochloride],0.998,0.994,0.935,1.01,1,0.998,1.02,0.984
CC[C@]12CCCN3CCc4c(n(c5ccccc45)[C@@](O)(C(=O)OC)C1)[C@@H]32 [Vincamine],1.02,0.979,0.995,0.989,1.02,1.05,1.02,1
CCCC1O[C@@H]2C[C@H]3[C@@H]4CCC5=CC(=O)C=C[C@]5(C)[C@H]4[C@@H](O)C[C@]3(C)[C@]2(C(=O)CO)O1 (some centres not stated) [Budesonide],0.978,0.995,0.987,0.989,0.968,0.999,0.991,0.984
C#C[C@]1(O)CC[C@H]2[C@@H]3[C@H](C)CC4=C(CCC(=O)C4)[C@H]3CC[C@@]21C [Tibolone],0.999,0.971,0.974,1,0.963,0.994,1,0.986

Compound,growth AUC normalised to DMSO control [1],growth AUC normalised to DMSO control (Shigella flexneri),growth AUC normalised to DMSO control (Vibrio cholerae),growth AUC normalised to DMSO control [2],growth AUC normalised to DMSO control (P. vulgatus RND KO),growth AUC normalised to DMSO control (P. vulgatus WT),growth AUC normalised to DMSO control [3],growth AUC normalised to DMSO control [4]
Nc1ncnc2c1ncn2C1OC(COP(=O)(O)O)C(O)C1O (configuration not stated) [Adenosine 5'-monophosphate monohydrate],0.999,0.986,0.981,1,0.977,0.984,0.992,0.995
COc1cc(NS(=O)(=O)c2ccc(N)cc2)nc(OC)n1 [Sulfadimethoxine],1.02,1.01,1.02,0.987,0.994,1.04,1,0.99
COC(=O)Nc1nc2cc(C(=O)c3ccc(F)cc3)ccc2[nH]1 [Flubendazol],1.02,0.994,0.993,0.994,1.04,1.07,1.01,1
C#C[C@]1(O)CC[C@H]2[C@@H]3CCC4=Cc5oncc5C[C@]4(C)[C@H]3CC[C@@]21C [Danazol],0.994,0.971,0.991,0.954,0.982,0.992,1,0.983
CC(CN(C)C)CN1c2ccccc2CCc2ccccc21 (configuration not stated) [Trimipramine maleate salt],1,1.05,1.07,1.01,1.06,1.03,1.02,0.963
CC(C)(C(=O)O)c1ccc(C(O)CCCN2CCC(C(O)(c3ccccc3)c3ccccc3)CC2)cc1 (configuration not stated) [Fexofenadine hydrochloride],1.02,1.02,1.04,0.99,1.01,1.01,1.01,1
c1ccc(C2CN3CCSC3=N2)cc1 (configuration not stated) [Tetramisole hydrochloride],1.01,1.03,1.01,1.01,,,,
Cc1cccc(Nc2ccccc2C(=O)O)c1C [Mefenamic acid],1,1.01,0.926,1,0.958,0.979,0.985,1.01
Cc1cc(-n2c(=O)[nH]c(=O)n(C)c2=O)ccc1Oc1ccc(SC(F)(F)F)cc1 [Toltrazuril],1.01,0.995,1,1.01,,,,
COc1ccc(C(Cl)=C(c2ccc(OC)cc2)c2ccc(OC)cc2)cc1 [Chlorotrianisene],0.994,0.944,0.983,1.01,0.96,0.928,0.978,0.993
CN1Cc2c(N)cccc2C(c2ccccc2)C1 (configuration not stated) [Nomifensine maleate],0.977,1.01,0.961,0.94,1,0.987,0.997,1
CC(=O)O[C@]1(C(C)=O)CC[C@H]2[C@@H]3C=C(C)C4=CC(=O)CC[C@]4(C)[C@H]3CC[C@@]21C [Megestrol acetate],1.02,1.12,1.1,1.05,0.992,0.999,1.01,0.931
COc1ccc2cc([C@@H](C)C(=O)O)ccc2c1 [(R) Naproxen sodium salt],1.02,1.08,1.06,1.03,1.06,1.07,1,1.02
CCN(CC)CCNC(=O)c1ccc(N)cc1 [Procainamide hydrochloride],0.994,0.99,0.999,1,1.02,1.03,1,1
NCCCC[C@H](N[C@@H](CCc1ccccc1)C(=O)O)C(=O)N1CCC[C@H]1C(=O)O [Lisinopril],1.01,1.02,1.04,1.01,1.05,1.04,1.01,0.997
